# Source: the supplement of paper PMC8728848
# This is one part of a sample in which the strongest signals are shown more often than they occur.
# B1: Arath Fbox (Arabidopsis thaliana), NP_178341.1 (protein)
# chain: EFTWGRKRRVKSESSPFDSFPEDCISYIISFTNPRDACVAATVSKTFESTVKSDIIWEKFLPADYESLIPPSRVFSSKKELYFSLCNDPVLFDDDKKSVWLEKASGKRCLMLSAMNLSIIWGDNPQYWQWIPIPESRFEKVAKLRDVCWFEIRGRTNTRVLSPRTRYSAYIVFKGVDKCYGFQNVAIEAAVGVVGQEPSRRLICFSEAIRRGRRNVVKPKQREDGWMEIELGEFFNDGGIMDNDEIEMSALETKQLNRKCGLIIQGIEIRPAKILAAAAASFLEQKLISEEDLNSAVDHHHHHH
# Assays:
# Assay in all cases: glycan array binding signal (z-score within array); higher = stronger binding
# Conditions in all cases: glycan notation: IUPAC condensed, linker removed
# [1] = target: Fuc(a1-2)Gal(b1-3)GalNAc(a1-3)[Fuc(a1-2)]Gal(b1-4)Glc
# Procedure, shortened: (§1)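 The binding signal is a Z-score computed within each array. Data were drawn from 3228 arrays in the Consortium for Functional Glycomics database, restricted to those with a known protein sequence. Scores were averaged over arrays of the same protein sequence at different concentrations or buffers, and over linkers, and negative values can be taken as non-binding.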
# [2] = target: Fuc(a1-2)Gal(b1-3)GalNAc(b1-4)[Neu5Ac(a2-3)]Gal(b1-4)Glc
# Procedure, shortened: as §1
# [3] = target: Fuc(a1-2)Gal(b1-3)GlcNAc(b1-3)[Neu5Ac(a2-6)Gal(b1-4)GlcNAc(b1-6)]Gal(b1-4)Glc
# Procedure, shortened: as §1
# Fuc(a1-2)Gal(b1-4)GlcNAc = target: Fuc(a1-2)Gal(b1-4)GlcNAc
# Procedure, shortened: as §1
# [4] = target: Fuc(a1-2)[Gal(a1-3)]Gal(b1-3)GlcNAc(b1-6)GalNAc
# Procedure, shortened: as §1
# [5] = target: Fuc(a1-2)[Gal(a1-4)]Gal(b1-4)GlcNAc
# Procedure, shortened: as §1
# [6] = target: Fuc(a1-2)[GalNAc(a1-3)]Gal(b1-3)GlcNAc(b1-6)GalNAc
# Procedure, shortened: as §1
# [7] = target: Fuc(a1-2)[GalNAc(a1-3)]Gal(b1-4)GlcNAc
# Procedure, shortened: as §1
# [8] = target: Fuc(a1-2)[GalNAc(a1-3)]Gal(b1-4)GlcNAc(b1-3)Gal(b1-4)GlcNAc
# Procedure, shortened: as §1
# [9] = target: Fuc(a1-2)[GalNAc(a1-3)]Gal(b1-4)GlcNAc(b1-6)GalNAc
# Procedure, shortened: as §1
# Gal(a1-3)Gal(b1-3)GlcNAc = target: Gal(a1-3)Gal(b1-3)GlcNAc
# Procedure, shortened: as §1
# [10] = target: Gal(a1-3)Gal(b1-3)[Fuc(a1-4)]GlcNAc(b1-2)Man(a1-3)[Gal(a1-3)Gal(b1-3)[Fuc(a1-4)]GlcNAc(b1-2)Man(a1-6)]Man(b1-4)GlcNAc(b1-4)GlcNAc
# Procedure, shortened: as §1
# [11] = target: Gal(a1-3)Gal(b1-4)[Fuc(a1-3)]GlcNAc(b1-2)Man(a1-3)[Gal(a1-3)Gal(b1-4)[Fuc(a1-3)]GlcNAc(b1-2)Man(a1-6)]Man(b1-4)GlcNAc(b1-4)GlcNAc
# Procedure, shortened: as §1
# [12] = target: Gal(a1-4)Gal(b1-4)GlcNAc(b1-2)Man(a1-3)[Gal(a1-4)Gal(b1-4)GlcNAc(b1-2)Man(a1-6)]Man(b1-4)GlcNAc(b1-4)GlcNAc
# Procedure, shortened: as §1
# [13] = target: Gal(b1-3)GlcNAc(a1-6)Gal(b1-4)GlcNAc
# Procedure, shortened: as §1
# [14] = target: Gal(b1-3)GlcNAc(b1-2)Man(a1-3)[Gal(b1-3)GlcNAc(b1-2)Man(a1-6)]Man(b1-4)GlcNAc(b1-4)[Fuc(a1-6)]GlcNAc
# Procedure, shortened: as §1
# [15] = target: Gal(b1-3)GlcNAc(b1-3)Gal(b1-4)[Fuc(a1-3)]GlcNAc
# Procedure, shortened: as §1
# [16] = target: Gal(b1-3)[Fuc(a1-4)]GlcNAc(b1-2)Man
# Procedure, shortened: as §1
# [17] = target: Gal(b1-4)GlcNAc(b1-2)Man(a1-3)Man(b1-4)GlcNAc(b1-4)GlcNAc
# Procedure, shortened: as §1
# [18] = target: Gal(b1-4)GlcNAc(b1-2)[Gal(b1-4)GlcNAc(b1-4)]Man(a1-3)[GlcNAc(b1-4)][Gal(b1-4)GlcNAc(b1-2)Man(a1-6)]Man(b1-4)GlcNAc(b1-4)GlcNAc
# Procedure, shortened: as §1
# [19] = target: Gal(b1-4)GlcNAc(b1-3)Gal(b1-3)GalNAc
# Procedure, shortened: as §1
# [20] = target: Gal(b1-4)GlcNAc(b1-3)Gal(b1-4)GlcNAc(b1-2)Man(a1-3)[Gal(b1-4)GlcNAc(b1-3)Gal(b1-4)GlcNAc(b1-2)Man(a1-6)]Man(b1-4)GlcNAc(b1-4)[Fuc(a1-6)]GlcNAc
# Procedure, shortened: as §1
# [21] = target: Gal(b1-4)GlcNAc(b1-3)Gal(b1-4)GlcNAc(b1-2)[Gal(b1-4)GlcNAc(b1-3)Gal(b1-4)GlcNAc(b1-6)]Man(a1-6)[Gal(b1-4)GlcNAc(b1-3)Gal(b1-4)GlcNAc(b1-2)Man(a1-3)]Man(b1-4)GlcNAc(b1-4)GlcNAc
# Procedure, shortened: as §1
# [22] = target: Gal(b1-4)GlcNAc(b1-3)Gal(b1-4)GlcNAc(b1-3)Gal(b1-4)GlcNAc(b1-2)[Gal(b1-4)GlcNAc(b1-3)Gal(b1-4)GlcNAc(b1-3)Gal(b1-4)GlcNAc(b1-6)]Man(a1-6)[Gal(b1-4)GlcNAc(b1-3)Gal(b1-4)GlcNAc(b1-3)Gal(b1-4)GlcNAc(b1-2)Man(a1-3)]Man(b1-4)GlcNAc(b1-4)[Fuc(a1-6)]GlcNAc
# Procedure, shortened: as §1
# [23] = target: Gal(b1-4)GlcNAc(b1-3)Gal(b1-4)GlcNAc(b1-3)Gal(b1-4)GlcNAc(b1-3)Gal(b1-4)GlcNAc(b1-2)[Gal(b1-4)GlcNAc(b1-3)Gal(b1-4)GlcNAc(b1-3)Gal(b1-4)GlcNAc(b1-3)Gal(b1-4)GlcNAc(b1-6)]Man(a1-6)[Gal(b1-4)GlcNAc(b1-3)Gal(b1-4)GlcNAc(b1-3)Gal(b1-4)GlcNAc(b1-3)Gal(b1-4)GlcNAc(b1-2)Man(a1-3)]Man(b1-4)GlcNAc(b1-4)[Fuc(a1-6)]GlcNAc
# Procedure, shortened: as §1
# [24] = target: Gal(b1-4)GlcNAc(b1-3)Gal(b1-4)GlcNAc(b1-3)Gal(b1-4)GlcNAc(b1-3)Gal(b1-4)GlcNAc(b1-3)Gal(b1-4)GlcNAc(b1-2)Man(a1-3)[Gal(b1-4)GlcNAc(b1-3)Gal(b1-4)GlcNAc(b1-3)Gal(b1-4)GlcNAc(b1-3)Gal(b1-4)GlcNAc(b1-3)Gal(b1-4)GlcNAc(b1-2)Man(a1-6)]Man(b1-4)GlcNAc(b1-4)GlcNAc
# Procedure, shortened: as §1
# [25] = target: Gal(b1-4)GlcNAc(b1-3)Gal(b1-4)GlcNAc(b1-3)GalNAc
# Procedure, shortened: as §1
binder,measurement,setting,value
B1,glycan array binding signal (z-score),[1],-0.513
same,glycan array binding signal (z-score),[2],-0.123
same,glycan array binding signal (z-score),[3],-0.599
same,glycan array binding signal (z-score),Fuc(a1-2)Gal(b1-4)GlcNAc,0.005
same,glycan array binding signal (z-score),[4],0.025
same,glycan array binding signal (z-score),[5],0.262
same,glycan array binding signal (z-score),[6],-0.626
same,glycan array binding signal (z-score),[7],-0.433
same,glycan array binding signal (z-score),[8],-0.64
same,glycan array binding signal (z-score),[9],-0.711
same,glycan array binding signal (z-score),Gal(a1-3)Gal(b1-3)GlcNAc,12
same,glycan array binding signal (z-score),[10],3.32
same,glycan array binding signal (z-score),[11],0.161
same,glycan array binding signal (z-score),[12],0.198
same,glycan array binding signal (z-score),[13],0.001
same,glycan array binding signal (z-score),[14],3.36
same,glycan array binding signal (z-score),[15],-0.717
same,glycan array binding signal (z-score),[16],2.33
same,glycan array binding signal (z-score),[17],-0.673
same,glycan array binding signal (z-score),[18],-0.348
same,glycan array binding signal (z-score),[19],-0.431
same,glycan array binding signal (z-score),[20],3.33
same,glycan array binding signal (z-score),[21],2.73
same,glycan array binding signal (z-score),[22],2.13
same,glycan array binding signal (z-score),[23],2.36
same,glycan array binding signal (z-score),[24],2.6
same,glycan array binding signal (z-score),[25],0.46
